# Compound activity deposited in PubChem by National Center for Advancing Translational Sciences (NCATS).
# Pf growth 48h – Primary qHTS for delayed death inhibitors of the malarial parasite plastid, 48 hour incubation | P. falciparum luciferase growth in erythrocytes, 48 h | Potency, µM (series often up to 28.7 µM), for inactives: top-dose activity change, negative = inhibition, usual class: inhibitors | hit rate 5.9% among 310,000 | AID 504832, 2011; also: % is scaled to controls: 0 for no effect and ±100 for the full control effect
#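 Firefly luciferase activity from engineered P. falciparum reports growth; inhibitors lower the luminescent signal. Cultures contained 2% hematocrit erythrocytes at 0.1% final parasitemia.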
# HCV inhibitor – qHTS Assay for Inhibitors of Hepatitis C Virus (HCV); Huh7.5.1 HCVcc-Cre infection, luciferase reporter, 44 h; Potency, µM (series often up to 41.8 µM), for the others: at the highest dose activity change, negative = inhibition, usual class: inhibitors; hit rate 3.4% among 340,000; AID 651820, 2012; also: % is scaled to controls: 0 for no effect and ±100 for the full control effect
#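 Antiviral activity was scored by luciferase reporter output from cells infected with HCVcc-Cre (~0.5 moi) in presence of compound, 44 h infection period, cells seeded 1,000/well 4 h prior.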
# AMA1 RON2 block – qHTS for Inhibitors of AMA1-RON; Towards Development of Antimalarial Drug Lead: Primary Screen; hit rate 0.2% among 360,000; AlphaScreen AMA1-biotinylated RON2 peptide binding; AID 720542, 2013; Potency, µM (titrated, usually from 58.2 µM), for the others: at the top dose activity change, negative = inhibition, most hits filed as inhibitors;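 also: 0% = vehicle wells and -100% = peptide control; nearly all actives have a fitted effect of over 45% in size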
#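 AMA1 (3D7) with his tag at 25 nM final met compounds first, then biotinylated RON2 peptide at 25 nM; detection used donor plus acceptor beads, 10 µg/mL apiece, read by AlphaScreen after 30 min at room temperature.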
# NS1 function inh – qHTS Assay for Inhibitors of Influenza NS1 Protein Function. hit rate 0.4% among 270,000. AID 2326, 2010. Potency, µM (titrated, usually from 46.1 µM), for the others: at the top dose activity, positive = more growth; calls by dose curve; also: actives are rising curves; nearly all actives have a fitted effect of over 50% in size
#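 Read-out: OD600 growth recovery of NS1-expressing budding yeast. Cells grown overnight at 30C in -URA glucose medium, washed, resuspended and diluted 1:100 in 2% galactose assay medium, pH 6.0. Same strain lacking NS1 served as positive control.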
# Pf growth 96h – Primary qHTS for delayed death inhibitors of the malarial parasite plastid, 96 hour incubation | Potency, µM (top dose mostly 28.7 µM), for the others: at the top dose activity change, negative = inhibition, actives largely listed as inhibitors | AID 504834, 2011 | P. falciparum luciferase reporter growth, 96 h | hit rate 6.9% among 320,000; also: % is scaled to controls: 0 for no effect and ±100 for the full control effect
#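 P. falciparum expressing integrated firefly luciferase grown in erythrocytes (2% hematocrit, 0.05% parasitemia final) with compounds for 96 hours at 37 C, 5% CO2. Growth inhibition read as loss of luminescence after adding luciferase detection reagent.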
# SARS PLpro yeast – qHTS of Yeast-based Assay for SARS-CoV PLP; S. cerevisiae expressing SARS-CoV PLpro, growth rescue; Potency, µM (doses to about 32.9 µM), for the others: at the highest dose activity, positive = growth rescue, usual class: activators; hit rate 0.19% among 330,000; calls by dose curve; also: 0% is about no effect; nearly all actives have a fitted effect of over 55% in size
# The depositor's hits bear a star; ? = inconclusive; . = not tested or not shown. Compounds with a hit are over-represented: about 12% of the library has one in this group of screens. Unless noted, calls follow the shape of the dose curve; as a rule, active = well fitted curve in the direction sought with a large enough effect; inconclusive = small, poorly fitted or top-dose-only effect, or another doubt; inactive = no such curve, though single readings can be large; an effect the other way counts as inactive or inconclusive. Potency is read from the fitted curve at half-maximal effect.
SMILES,Pf growth 48h,HCV inhibitor,AMA1 RON2 block,NS1 function inh,Pf growth 96h,SARS PLpro yeast
Cc1ccc(NC(=O)CN2CCC(NC(=O)C3CCCCC3)CC2)c(Br)c1,-2.4%,-4.2%,10.2%,-3.5%,11.7µM*,-7.1%
O=C(N/N=C/c1ccc(O)c(O)c1)c1ccc(CSc2cccc3cccnc23)cc1,0.1%,15.8µM*,41.4%,14.6%,.,1.8%
NC(=O)CSc1nc(-c2ccccc2)nc2c1CCCC2,8.9%,-16.2%,0.2%,4.4%,7.38µM*,-0.7%
COc1ccc(C)cc1N(CC(=O)Nc1cccnc1)S(=O)(=O)c1ccccc1,?,-11.4%,-3.3%,-0.7%,21.8%,-1.4%
N#CCC(=O)c1ccccc1Oc1ccc(Cl)cc1,35.5%,10.5%,18.3%,.,70.7%,-4.1%
COc1ccc([N+](=O)[O-])cc1N(CC(=O)N1CCN(Cc2ccccc2)CC1)S(C)(=O)=O,33.6%,16.4%,-19.8%,11.7%,19.1%,-0.3%
Cc1cc(N2CCN(C(=O)c3ccco3)CC2)n2nc(-c3cccc(F)c3)cc2n1,?,10µM*,-10.6%,-39.2%,?,-2.9%
O=C(c1n[nH]c2ccccc12)N1CCCCC1,144.7%,-6.9%,3.5%,.,52.8%,-4.5%
CC(=O)Oc1ccc(C(=O)Nc2cccc(C(=O)c3ccc(C)c(C)c3)c2)cc1,11.7µM*,?,-5.3%,20.0%,76.7%,1.3%
CCOC(=O)CNC(=O)N1CCC(CCOc2ccccc2)(C(=O)OCC)CC1,5.8%,-2.9%,0.0%,-1.2%,8.28µM*,0.1%
CCOc1c(/C=C(\C#N)C(N)=O)c2ccccc2n1CC,3.9%,?,-3.8%,-13.2%,13.1µM*,13.8%
COc1cc(C(=S)N2CCOCC2)ccc1OS(=O)(=O)c1ccc(Cl)cc1,-3.8%,4.9%,0.0%,-7.8%,9.7%,16.5%
CCc1cccc2c(=O)c(C(=O)NCCN3CCOCC3)c[nH]c12,-4.9%,10µM*,6.6%,-5.1%,10.8%,-0.9%
CC(C)(C)N(Cc1ccccc1)C(=O)COC(=O)CSc1ccc([N+](=O)[O-])cc1,11.3%,-1.6%,?,.,36.7%,-1.4%
CC(C)CN1CCC(=O)N([C@H](CSc2ccccc2)Cc2ccccc2)CC1,?,?,-3.6%,-10.0%,13.1µM*,1.8%
O=C(c1ccc(OCCN2CCCCC2)cc1)c1c(-c2ccc(O)cc2)sc2cc(O)ccc12,2.62µM*,?,?,?,2.33µM*,-2.7%
COc1cc(O)c(C(CCN2CCCCC2)c2ccc3c(c2)OCO3)c(OC)c1 (stereo unspecified),0.928µM*,-22.5%,-7.8%,0.2%,0.465µM*,-1.7%
CCCCNC(=O)C1(C)CCN1C(=O)c1csnn1 (stereo unspecified),.,.,-0.3%,.,.,.
C=CCOC(=O)/C=C/C(=O)NC(N)=O,?,2.6%,-6.1%,9.1%,-0.3%,-1.9%
O=[N+]([O-])c1ccc(NN=Cc2ccc(O)cc2O)nc1,.,?,44.6%,.,.,.
CC#CC(=O)N1CCCC(Cc2cccc(OC)c2)(C(=O)OCC)C1 (stereo unspecified),?,2.9%,1.3%,-13.9%,6.57µM*,3.2%
COCCCN1CCN(C2Cc3ccccc3Sc3ccc(Cl)cc32)CC1 (stereo unspecified),?,-15.1%,-27.4%,-35.6%,?,-20.2%
COc1ccc(C(=O)C(c2ccccc2)N2CCOCC2)cc1 (stereo unspecified),?,15.4%,0.2%,-65.1%,?,9.2%
